Assay [1] addresses T1, Ephrin type-B receptor 2 (Homo sapiens) (UniProt P29323).
T1 sequence (whole entry): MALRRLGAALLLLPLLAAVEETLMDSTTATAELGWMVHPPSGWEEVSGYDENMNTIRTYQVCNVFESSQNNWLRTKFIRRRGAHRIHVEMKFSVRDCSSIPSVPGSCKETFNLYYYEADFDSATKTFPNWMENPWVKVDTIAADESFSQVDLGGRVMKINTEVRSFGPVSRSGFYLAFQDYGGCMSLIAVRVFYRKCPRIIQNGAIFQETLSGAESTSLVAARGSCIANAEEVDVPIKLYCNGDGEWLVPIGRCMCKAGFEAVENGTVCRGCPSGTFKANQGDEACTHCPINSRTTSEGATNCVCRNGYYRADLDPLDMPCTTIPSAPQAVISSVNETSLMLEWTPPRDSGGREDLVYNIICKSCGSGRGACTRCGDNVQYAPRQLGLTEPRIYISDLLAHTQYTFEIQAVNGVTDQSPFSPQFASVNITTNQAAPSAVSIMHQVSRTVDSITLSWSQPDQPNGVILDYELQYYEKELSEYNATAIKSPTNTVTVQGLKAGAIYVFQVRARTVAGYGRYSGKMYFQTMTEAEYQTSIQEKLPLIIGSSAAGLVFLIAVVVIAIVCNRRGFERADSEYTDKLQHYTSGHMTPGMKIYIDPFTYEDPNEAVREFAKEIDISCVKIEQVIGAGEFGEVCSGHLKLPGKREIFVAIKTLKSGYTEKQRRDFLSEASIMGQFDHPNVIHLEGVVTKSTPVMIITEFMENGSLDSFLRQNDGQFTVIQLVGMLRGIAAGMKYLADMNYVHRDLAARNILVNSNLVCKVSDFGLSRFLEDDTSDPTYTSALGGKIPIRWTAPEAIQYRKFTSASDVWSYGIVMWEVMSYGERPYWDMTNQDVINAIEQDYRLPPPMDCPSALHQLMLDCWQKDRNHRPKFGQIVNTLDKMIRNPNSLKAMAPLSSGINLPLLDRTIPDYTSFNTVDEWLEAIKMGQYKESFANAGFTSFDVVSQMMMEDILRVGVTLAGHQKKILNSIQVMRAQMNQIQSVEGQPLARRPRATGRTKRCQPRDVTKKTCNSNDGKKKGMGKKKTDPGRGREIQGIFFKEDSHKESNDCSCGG
The conditions noted are these: at 1 µM.

For assay [2], the target named is T2, Ephrin type-B receptor 3 (Homo sapiens) (UniProt P54753).
T2 sequence (whole entry): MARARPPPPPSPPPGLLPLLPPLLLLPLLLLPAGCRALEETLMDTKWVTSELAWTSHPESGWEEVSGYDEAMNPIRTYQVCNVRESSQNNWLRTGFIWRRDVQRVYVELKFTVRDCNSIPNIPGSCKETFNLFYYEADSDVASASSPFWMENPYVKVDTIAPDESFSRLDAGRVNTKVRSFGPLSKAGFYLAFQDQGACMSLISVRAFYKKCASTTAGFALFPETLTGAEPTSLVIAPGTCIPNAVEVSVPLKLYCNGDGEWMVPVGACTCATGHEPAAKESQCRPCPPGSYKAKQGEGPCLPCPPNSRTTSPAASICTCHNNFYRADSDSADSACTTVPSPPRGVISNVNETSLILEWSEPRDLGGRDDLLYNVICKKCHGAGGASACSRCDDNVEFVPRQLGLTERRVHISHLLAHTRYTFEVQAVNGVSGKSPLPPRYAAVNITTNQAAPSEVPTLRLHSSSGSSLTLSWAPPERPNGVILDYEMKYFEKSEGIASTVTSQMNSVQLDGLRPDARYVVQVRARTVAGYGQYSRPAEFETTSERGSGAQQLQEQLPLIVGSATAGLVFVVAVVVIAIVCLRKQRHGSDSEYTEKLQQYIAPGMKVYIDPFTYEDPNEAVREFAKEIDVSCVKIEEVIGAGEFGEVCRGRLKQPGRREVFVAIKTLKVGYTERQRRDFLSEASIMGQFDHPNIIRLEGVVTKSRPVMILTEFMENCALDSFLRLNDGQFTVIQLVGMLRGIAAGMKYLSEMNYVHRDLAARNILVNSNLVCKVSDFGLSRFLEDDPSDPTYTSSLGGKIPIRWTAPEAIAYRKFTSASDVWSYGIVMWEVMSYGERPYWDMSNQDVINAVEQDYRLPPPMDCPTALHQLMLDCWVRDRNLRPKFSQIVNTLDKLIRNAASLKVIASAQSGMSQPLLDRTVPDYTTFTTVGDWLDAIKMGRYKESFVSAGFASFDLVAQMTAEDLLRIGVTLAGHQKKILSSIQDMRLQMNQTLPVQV
Particulars: at 0.1 µM.

Assay [3] addresses T2, Ephrin type-B receptor 3 (Homo sapiens). The conditions noted are these: at 1 µM.
Assay [4] deals with T3, Ephrin type-B receptor 4 (Homo sapiens) (UniProt P54760).
T3 sequence (whole entry): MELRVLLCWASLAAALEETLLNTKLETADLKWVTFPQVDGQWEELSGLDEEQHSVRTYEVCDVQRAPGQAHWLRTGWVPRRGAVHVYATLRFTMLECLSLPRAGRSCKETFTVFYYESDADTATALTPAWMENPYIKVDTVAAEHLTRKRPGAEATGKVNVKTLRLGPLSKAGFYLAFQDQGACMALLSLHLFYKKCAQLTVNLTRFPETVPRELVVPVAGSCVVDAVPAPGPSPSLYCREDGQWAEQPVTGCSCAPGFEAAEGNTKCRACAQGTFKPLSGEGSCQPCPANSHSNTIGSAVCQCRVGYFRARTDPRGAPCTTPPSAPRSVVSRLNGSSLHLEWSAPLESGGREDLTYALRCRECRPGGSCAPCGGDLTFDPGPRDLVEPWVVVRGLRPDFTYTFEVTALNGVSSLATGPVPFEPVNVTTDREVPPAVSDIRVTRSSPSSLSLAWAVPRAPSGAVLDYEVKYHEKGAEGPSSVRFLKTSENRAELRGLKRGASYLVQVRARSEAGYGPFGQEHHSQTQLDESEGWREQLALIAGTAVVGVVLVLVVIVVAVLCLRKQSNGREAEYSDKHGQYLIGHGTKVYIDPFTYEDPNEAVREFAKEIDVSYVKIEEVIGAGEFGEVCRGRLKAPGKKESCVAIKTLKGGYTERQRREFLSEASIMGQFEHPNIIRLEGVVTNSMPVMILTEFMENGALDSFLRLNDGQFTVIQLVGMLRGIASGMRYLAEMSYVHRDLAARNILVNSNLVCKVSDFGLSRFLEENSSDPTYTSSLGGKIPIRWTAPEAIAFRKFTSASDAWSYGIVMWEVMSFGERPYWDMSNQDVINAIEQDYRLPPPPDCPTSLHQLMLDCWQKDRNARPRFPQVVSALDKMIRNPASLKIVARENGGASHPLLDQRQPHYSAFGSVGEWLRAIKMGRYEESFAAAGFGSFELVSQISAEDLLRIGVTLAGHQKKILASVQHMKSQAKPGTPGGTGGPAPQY
The conditions noted are these: at 0.1 µM.

The target of assay [5] is T3, Ephrin type-B receptor 4 (Homo sapiens). The conditions noted are these: at 1 µM.
The target in assay [6] is Receptor tyrosine-protein kinase erbB-2 (Homo sapiens) (UniProt P04626). Particulars: at 0.1 µM.
Sequence of Receptor tyrosine-protein kinase erbB-2 (Homo sapiens) (P04626 whole entry): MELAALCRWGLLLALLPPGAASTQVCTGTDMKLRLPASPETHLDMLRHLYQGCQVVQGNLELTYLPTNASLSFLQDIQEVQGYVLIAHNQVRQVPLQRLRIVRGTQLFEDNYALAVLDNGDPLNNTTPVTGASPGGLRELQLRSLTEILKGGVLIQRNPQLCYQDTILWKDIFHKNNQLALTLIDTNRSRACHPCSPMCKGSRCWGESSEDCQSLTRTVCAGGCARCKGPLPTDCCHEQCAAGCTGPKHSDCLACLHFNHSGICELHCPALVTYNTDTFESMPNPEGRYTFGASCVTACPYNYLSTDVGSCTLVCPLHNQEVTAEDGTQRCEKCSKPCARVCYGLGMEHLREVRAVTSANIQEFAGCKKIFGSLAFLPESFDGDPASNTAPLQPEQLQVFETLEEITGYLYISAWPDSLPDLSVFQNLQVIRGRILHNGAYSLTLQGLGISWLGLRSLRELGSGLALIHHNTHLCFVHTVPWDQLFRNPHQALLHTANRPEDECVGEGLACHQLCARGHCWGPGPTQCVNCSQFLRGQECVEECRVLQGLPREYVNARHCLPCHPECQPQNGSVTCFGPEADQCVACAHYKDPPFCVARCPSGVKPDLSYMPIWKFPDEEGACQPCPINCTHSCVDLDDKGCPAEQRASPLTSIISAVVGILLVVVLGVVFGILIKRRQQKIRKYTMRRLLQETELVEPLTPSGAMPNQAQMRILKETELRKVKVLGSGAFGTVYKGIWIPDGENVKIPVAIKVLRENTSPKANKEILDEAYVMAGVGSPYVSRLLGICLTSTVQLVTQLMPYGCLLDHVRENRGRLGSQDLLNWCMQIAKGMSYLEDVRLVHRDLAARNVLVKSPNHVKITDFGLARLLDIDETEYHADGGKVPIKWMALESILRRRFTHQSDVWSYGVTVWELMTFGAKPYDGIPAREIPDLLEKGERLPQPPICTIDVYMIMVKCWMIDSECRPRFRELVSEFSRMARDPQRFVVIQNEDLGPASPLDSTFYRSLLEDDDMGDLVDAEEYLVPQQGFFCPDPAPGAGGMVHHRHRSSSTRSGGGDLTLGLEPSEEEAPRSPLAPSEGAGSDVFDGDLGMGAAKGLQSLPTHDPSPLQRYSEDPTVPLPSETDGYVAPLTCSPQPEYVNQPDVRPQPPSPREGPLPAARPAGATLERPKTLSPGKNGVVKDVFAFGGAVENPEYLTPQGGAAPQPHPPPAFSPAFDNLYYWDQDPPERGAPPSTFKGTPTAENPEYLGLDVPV
The target is the same in assay [7]. Particulars: at 1 µM.
Assay [8] addresses Receptor tyrosine-protein kinase erbB-4 (Homo sapiens) (UniProt Q15303). The conditions noted are these: at 0.1 µM.
Assay [9] shares this target. Particulars: at 1 µM.
Assay [10] concerns the target Tyrosine-protein kinase Fer (Homo sapiens) (UniProt P16591). The conditions noted are these: at 0.1 µM.
The target is the same in assay [11]. The conditions noted are these: at 1 µM.
The target in assay [12] is Tyrosine-protein kinase Fes/Fps (Homo sapiens) (UniProt P07332). Particulars: at 0.1 µM.
Sequence of Tyrosine-protein kinase Fes/Fps (Homo sapiens) (P07332 whole entry): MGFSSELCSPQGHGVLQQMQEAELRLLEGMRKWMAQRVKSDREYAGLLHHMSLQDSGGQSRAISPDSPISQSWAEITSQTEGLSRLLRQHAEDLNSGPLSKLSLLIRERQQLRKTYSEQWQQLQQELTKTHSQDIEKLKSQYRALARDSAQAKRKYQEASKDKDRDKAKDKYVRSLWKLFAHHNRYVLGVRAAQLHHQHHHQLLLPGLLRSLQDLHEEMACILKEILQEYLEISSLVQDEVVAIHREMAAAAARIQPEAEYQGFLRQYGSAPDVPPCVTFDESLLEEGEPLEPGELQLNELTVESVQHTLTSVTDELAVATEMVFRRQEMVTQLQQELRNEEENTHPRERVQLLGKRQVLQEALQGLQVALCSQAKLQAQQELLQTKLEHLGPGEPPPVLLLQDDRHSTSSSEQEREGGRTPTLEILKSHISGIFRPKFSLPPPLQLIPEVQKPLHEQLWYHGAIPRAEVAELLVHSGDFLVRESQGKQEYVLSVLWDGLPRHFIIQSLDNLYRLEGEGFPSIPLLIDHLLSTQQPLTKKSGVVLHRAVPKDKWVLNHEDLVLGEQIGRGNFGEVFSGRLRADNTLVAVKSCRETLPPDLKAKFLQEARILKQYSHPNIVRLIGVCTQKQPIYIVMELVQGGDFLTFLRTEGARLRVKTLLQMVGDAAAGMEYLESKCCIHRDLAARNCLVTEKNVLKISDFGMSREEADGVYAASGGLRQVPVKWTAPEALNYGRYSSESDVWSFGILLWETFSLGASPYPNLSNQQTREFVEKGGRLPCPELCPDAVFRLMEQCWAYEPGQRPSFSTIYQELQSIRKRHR
Assay [13] shares this target. The conditions noted are these: at 1 µM.
The target of assay [14] is Fibroblast growth factor receptor 1 (Homo sapiens) (UniProt P11362). The conditions noted are these: at 0.1 µM.
Assay [15] shares this target. The conditions noted are these: at 1 µM.
The target in assay [16] is Fibroblast growth factor receptor 2 (Homo sapiens) (UniProt P21802). Particulars: at 0.1 µM.
Sequence of Fibroblast growth factor receptor 2 (Homo sapiens) (P21802 22-821 limits assumed): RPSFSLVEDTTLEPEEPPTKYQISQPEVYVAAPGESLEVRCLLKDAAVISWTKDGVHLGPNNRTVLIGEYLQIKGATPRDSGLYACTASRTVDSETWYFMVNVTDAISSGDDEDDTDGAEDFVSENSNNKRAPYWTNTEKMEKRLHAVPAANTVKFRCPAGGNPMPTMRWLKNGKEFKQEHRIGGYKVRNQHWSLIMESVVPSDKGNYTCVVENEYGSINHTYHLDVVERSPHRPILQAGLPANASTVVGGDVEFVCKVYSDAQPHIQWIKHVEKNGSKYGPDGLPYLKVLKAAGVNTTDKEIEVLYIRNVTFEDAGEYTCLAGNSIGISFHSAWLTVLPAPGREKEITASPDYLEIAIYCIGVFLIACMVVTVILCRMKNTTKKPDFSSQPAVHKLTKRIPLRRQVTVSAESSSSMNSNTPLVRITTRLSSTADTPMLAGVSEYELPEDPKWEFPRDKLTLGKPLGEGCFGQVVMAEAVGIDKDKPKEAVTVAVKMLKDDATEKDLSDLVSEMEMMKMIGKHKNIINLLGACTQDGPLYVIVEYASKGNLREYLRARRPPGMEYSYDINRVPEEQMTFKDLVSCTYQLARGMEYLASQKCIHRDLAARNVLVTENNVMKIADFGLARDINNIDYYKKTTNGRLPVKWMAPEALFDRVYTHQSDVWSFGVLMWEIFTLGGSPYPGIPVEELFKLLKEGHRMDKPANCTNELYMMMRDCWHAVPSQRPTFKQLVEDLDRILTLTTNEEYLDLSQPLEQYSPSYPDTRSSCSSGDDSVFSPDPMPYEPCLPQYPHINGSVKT
For assay [17] the target is unchanged. The conditions noted are these: at 1 µM.
The target in assay [18] is Fibroblast growth factor receptor 3 (Homo sapiens) (UniProt P22607). The conditions noted are these: at 0.1 µM.
For assay [19] the target is unchanged. Particulars: at 1 µM.
Assay [20] deals with Fibroblast growth factor receptor 4 (Homo sapiens) (UniProt P22455). Particulars: at 0.1 µM.
Sequence of Fibroblast growth factor receptor 4 (Homo sapiens) (P22455 22-802 limits assumed): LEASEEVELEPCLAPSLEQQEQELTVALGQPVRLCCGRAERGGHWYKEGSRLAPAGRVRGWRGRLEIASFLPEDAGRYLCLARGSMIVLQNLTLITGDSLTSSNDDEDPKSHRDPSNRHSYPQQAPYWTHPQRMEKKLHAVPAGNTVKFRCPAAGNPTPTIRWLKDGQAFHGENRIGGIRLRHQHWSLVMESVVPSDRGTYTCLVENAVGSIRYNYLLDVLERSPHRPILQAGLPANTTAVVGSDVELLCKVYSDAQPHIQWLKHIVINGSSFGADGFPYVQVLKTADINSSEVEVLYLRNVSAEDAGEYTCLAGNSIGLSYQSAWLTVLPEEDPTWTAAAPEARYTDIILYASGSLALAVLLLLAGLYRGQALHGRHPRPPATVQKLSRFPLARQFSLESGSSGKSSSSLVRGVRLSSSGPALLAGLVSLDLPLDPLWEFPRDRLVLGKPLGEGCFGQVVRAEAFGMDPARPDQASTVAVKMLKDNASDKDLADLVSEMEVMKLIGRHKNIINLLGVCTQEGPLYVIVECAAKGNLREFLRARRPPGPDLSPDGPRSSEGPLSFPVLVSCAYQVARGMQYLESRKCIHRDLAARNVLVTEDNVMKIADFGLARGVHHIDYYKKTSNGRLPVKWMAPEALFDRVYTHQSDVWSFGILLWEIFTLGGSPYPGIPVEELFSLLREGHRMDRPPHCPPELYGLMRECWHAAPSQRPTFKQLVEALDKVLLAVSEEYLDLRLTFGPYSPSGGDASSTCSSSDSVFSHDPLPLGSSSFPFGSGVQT

Sequence of Tyrosine-protein kinase Fer (Homo sapiens) (P16591 whole entry, looked up): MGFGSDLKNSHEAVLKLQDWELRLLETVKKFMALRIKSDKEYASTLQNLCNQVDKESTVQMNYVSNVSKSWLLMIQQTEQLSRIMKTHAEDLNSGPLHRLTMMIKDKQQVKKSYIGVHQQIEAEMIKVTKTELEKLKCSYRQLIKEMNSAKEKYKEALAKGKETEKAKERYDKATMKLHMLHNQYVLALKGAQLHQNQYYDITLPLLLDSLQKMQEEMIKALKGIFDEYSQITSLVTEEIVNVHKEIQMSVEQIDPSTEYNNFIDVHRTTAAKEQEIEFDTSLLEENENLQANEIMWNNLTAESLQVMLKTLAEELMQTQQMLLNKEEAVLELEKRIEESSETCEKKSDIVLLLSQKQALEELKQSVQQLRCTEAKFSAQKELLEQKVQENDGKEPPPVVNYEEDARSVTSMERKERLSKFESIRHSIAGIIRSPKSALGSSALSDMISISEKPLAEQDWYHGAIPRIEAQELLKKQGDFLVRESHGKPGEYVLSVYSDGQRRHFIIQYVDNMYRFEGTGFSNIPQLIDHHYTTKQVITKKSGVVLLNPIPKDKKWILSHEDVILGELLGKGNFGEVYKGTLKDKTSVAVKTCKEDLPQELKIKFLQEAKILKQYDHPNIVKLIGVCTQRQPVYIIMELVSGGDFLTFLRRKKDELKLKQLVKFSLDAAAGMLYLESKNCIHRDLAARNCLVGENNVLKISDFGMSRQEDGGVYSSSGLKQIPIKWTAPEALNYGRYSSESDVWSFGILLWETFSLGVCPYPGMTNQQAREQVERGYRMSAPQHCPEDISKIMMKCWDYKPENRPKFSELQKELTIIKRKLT

Regarding `CS(=O)(=O)CCNCc1cc(-c2cc3c(Nc4ccc(OCc5cccc(F)c5)c(Cl)c4)ncnc3s2)cs1`, the inhibition (as a rule, the relative decrease from the control value, in per cent) in [1] is 7.92%; in [2], 0.62%; in [3] it was 4.6%; in assay [4] it was -0.19%; in assay [5] it was 2.96%; in [6], 3.61%. Further, the inhibition came to 60.2% in assay [7]; 22.7% in [8]; 76.7% in assay [9]; 2.65% in assay [10]; 7.65% in assay [11]; 4.73% in assay [12]. The inhibition stood at 5.27% in [13]; 5.5% in assay [14]; 3.17% in assay [15]; 7.79% in assay [16]; 8.79% in [17]; 6% in [18]. For the same compound, the results for the inhibition in assay [19] and in assay [20] were 6.34% and 5.68%, respectively.

Regarding `NC(=O)c1cc(-c2ccc(F)cc2)cc(-c2ccncc2)c1N`, the inhibition in assay [1] is 8.83%; in assay [2] it was 5.88%; in assay [3] it was 5.99%; in assay [4], 3.64%; in assay [5], 3.21%; in assay [6], 4.35%. For the same compound, the inhibition amounted to 4.97% in assay [7]; 7.7% in assay [8]; 11.7% in [9]; 1.98% in [10]; 1.93% in assay [11]; 3.18% in [12]. Moreover, the inhibition in assay [13] is 3.59%; in assay [14] it was 5.1%; in [15], 3.07%; in assay [16], 1.81%; in [17], 4.41%; in assay [18], 4.84%. Moreover, the inhibition was 2.54% in assay [19] and -4.89% in assay [20].

In the case of `CN1CCN(CCCNc2nc3ccc(Oc4ccc(NC(=O)Nc5cc(C(F)(F)F)ccc5F)cc4)cc3[nH]2)CC1`, the inhibition in [1] is 58.8%; in [2], -3.09%; in assay [3], -6.41%; in [4], -1.44%; in assay [5], 16.4%; in [6] it was -2.7%. Moreover, the inhibition in [7] is -2.07%; in assay [8], 3.38%; in assay [9] it was 2.56%; in [10], 3.88%; in assay [11], 3.71%; in assay [12], 1.57%. The inhibition in [13] is 1.53%; in assay [14], -4.14%; in assay [15], 0.63%; in [16], -1.49%; in assay [17] it was 1.51%; in assay [18], -0.95%. Besides, the values for the inhibition in [19] and in assay [20] were -0.55% and -2.64%, respectively.

For `Cc1nnc(-c2ccc(C)c(-c3ccc(C(=O)NCc4ccc(Cl)cc4)cc3)c2)o1`, the inhibition is 2.23% in assay [1]; 1.15% in assay [2]; -1.34% in assay [3]; -0.5% in assay [4]; -2.62% in assay [5]; 5.39% in assay [6]. Further, the inhibition is 4.99% in assay [7]; 3.42% in [8]; 7.48% in assay [9]; 3.34% in [10]; 3.71% in assay [11]; 2.32% in assay [12]. For the same compound, the inhibition in assay [13] is 1.83%; in assay [14], -2.72%; in assay [15], -1.85%; in [16], 0.07%; in assay [17], 11.1%; in assay [18] it was 1.78%. In addition, the inhibition in [19] is -1.81%.

Regarding `O=C(Nc1n[nH]c2cc(-c3ccccc3)ccc12)C1CC1`, the inhibition in assay [1] stood at 17.1%; in assay [2], 2.9%; in assay [3], 2.89%; in assay [4] it was 2.92%; in [5], 4.63%; in [6] it was 4.46%. Moreover, the inhibition in assay [7] stood at 1.33%; in [8] it was 13.8%; in assay [9] it was 15.8%; in assay [10] it was 6.13%; in [11], 5.6%; in assay [12] it was 2.97%. For the same compound, the inhibition in [13] was determined as 2.53%; in assay [14] it was 8.51%; in [15], 2.95%; in assay [16], 3.3%; in assay [17], 7.98%; in assay [18], 6.47%. The inhibition is 5.96% in assay [19] and -0.91% in assay [20].

As for `C[C@@H](Oc1cc(-n2cnc3ccc(OCC4CCN(C)CC4)cc32)sc1C(N)=O)c1ccccc1Cl`, the inhibition in [1] turned out to be 8.25%; in assay [2], 2.8%; in assay [3] it was 6.12%; in [4] it was 5.24%; in [5], 3.86%; in assay [6], 41.4%. In addition, the inhibition is 4.61% in [7]; 9.63% in assay [8]; 13.1% in assay [9]; 1.28% in [10]; 7.17% in assay [11]; 4.96% in [12]. The inhibition in assay [13] was 7.97%; in assay [14] it was 5.32%; in assay [15] it was 14%; in assay [16], 9.46%; in [17], 12.5%; in assay [18] it was 11.2%. Moreover, the figures for the inhibition in assay [19] and in assay [20] were 8.71% and 3.93%, respectively.

As for `C[C@@H](Oc1cc(-n2cnc3ccc(OC4CCN(C)CC4)cc32)sc1C(N)=O)c1ccccc1Cl`, the inhibition in assay [1] is 7.99%; in [2], -1.42%; in assay [3], -0.38%; in assay [4], -3.06%; in assay [5], -1.28%; in [6], 2.36%. The inhibition in assay [7] is 2.65%; in [8] it was 1.1%; in assay [9], 6.83%; in [10] it was 3.05%; in [11], 3.96%; in [12], 2.48%. The inhibition in [13] was 3.52%; in assay [14], 2.78%; in assay [15], 9.26%; in assay [16], 4.51%; in assay [17], 8.58%; in assay [18] it was 4.86%. The inhibition was 9.86% in assay [19] and -0.28% in assay [20].

The values are drawn from ChEMBL document CHEMBL1961873, “Compounds: GSK PKIS; Assays: Nanosyn kinase panel” (2012).
